Compound activity: PubChem, The Scripps Research Institute Molecular Screening Center
ssDAF-12 act: S. stercoralis DAF-12 nuclear receptor activators, primary screen, cell-based, luminescence, HEK293, GRIP1 co-expression, lit1-tk-luc | Nuclear hormone receptor DAF-12 (Strongyloides stercoralis) | HEK293 ssDAF-12/GRIP1 lit1-tk-luc reporter; % of 3 µM dafachronic acid response | activation, % at 6.8 µM | 370,000 tested, 1% active | AID 652126, 2013;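 active = activation above the mean over all tested compounds plus 3 SD, cut at about 0.9% in these data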
GAA850 FXN act: FXN promoter activators, primary screen, cell-based, luciferase luminescence, HEK293 lucGAA850 | HEK293 lucGAA850 FXN promoter luciferase reporter, 24 h; percent of 10 µM SAHA response | 360,000 tested, 0.56% active | AID 540364, 2011 | activation, % at 6 µM;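 active = activation above the average of all compounds screened plus 3 SD, cutoff fixed separately per campaign, cut at about 7.5% in these data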
hgDAF-12 ag: H. glycines DAF-12 receptor agonists, primary screen, cell-based, luminescence, HEK293, GAL4 fusion, UAS-luciferase; 370,000 tested, 1.8% active; HEK293 GAL4-hgDAF12 UAS-luciferase reporter, agonist luminescence; normalized to butyrate control; activation, % at 6.8 µM; Nuclear hormone receptor DAF-12 (Heterodera glycines), GAL4 fusion; AID 687014, 2013;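 active = activation above a cutoff set at the mean of all screened compounds plus 3 SD, cut at about 10% in these data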
DAX1 inh-1: DAX1 (NR0B1) inhibitors, primary screen, cell-based, HEK293, Gal4-DAX1, luciferase luminescence; Nuclear receptor subfamily 0 group B member 1 (Homo sapiens), P51843; HEK293 Gal4-DAX1 luciferase reporter; inhibition, % at 6.75 µM; 340,000 tested, 0.99% active; AID 504766, 2011;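 active = inhibition above the mean over all tested compounds plus 3 SD, cut at about 4.2% in these data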;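 note: inhibition shows as a rise in luminescence from relieved DAX1 repression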
Target sequence (P51843 207-470 limits assumed): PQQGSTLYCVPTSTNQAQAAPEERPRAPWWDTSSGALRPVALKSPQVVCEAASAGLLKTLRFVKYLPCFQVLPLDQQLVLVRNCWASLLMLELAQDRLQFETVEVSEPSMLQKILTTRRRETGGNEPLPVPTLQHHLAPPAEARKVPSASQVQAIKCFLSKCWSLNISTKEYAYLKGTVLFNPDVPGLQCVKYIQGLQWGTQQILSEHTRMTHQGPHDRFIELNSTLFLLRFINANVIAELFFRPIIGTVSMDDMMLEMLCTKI
DAX1 inh-2: DAX1 (NR0B1) inhibitors on StAR promoter, primary screen, cell-based, luminescence, SF-1 (NR5A1), full-length DAX-1; HEK293T StAR-luciferase reporter, SF-1/DAX-1 repression relief; inhibition, % at 6.8 µM; 370,000 tested, 1.1% active;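 active = inhibition above the mean over all tested compounds plus 3 SD, cut at about 3.6% in these data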;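 note: higher inhibition means more luminescence from relief of DAX-1 repression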
hcDAF12 agonist: H. contortus DAF-12 nuclear receptor activators, primary screen, cell-based, luminescence, HEK293, lit1-tk-luc reporter. HEK293 hcDAF-12 lit1-tk-luc reporter; 0% DMSO, 100% Δ7-dafachronic acid. AID 652067, 2013. activation, % at 6.8 µM. 370,000 tested, 1.4% active;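 active = activation above the mean of all tested compounds plus 3 SD, cut at about 5.5% in these data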
hgDAF12 conf: H. glycines DAF-12 receptor agonists, confirmation, cell-based, luminescence, HEK293, GAL4-LBD fusion | shares compounds with hgDAF-12 ag | HEK293 GAL4-hgDAF12 luciferase reporter, agonist mode; percent of butyrate response | activation, % at 6.8 µM | 3,300 tested, 80% active | AID 743050, 2013;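 active = mean activation over triplicate wells above the hit cutoff derived from the earlier primary screen, cut at about 11% in these data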
LXRb DAF12 ctr: LXR agonists, Gal4 luciferase reporter, confirmation, counter-screen for hgDAF-12 agonist project, cell-based, luminescence, HEK293, H. glycines campaign | shares compounds with hgDAF-12 ag | activation, % at 6.8 µM | 24 h | 3,300 tested, under 10 active;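 active = mean activation of the triplicate above a set limit carried over from the primary screen, none filed active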
A number is an active result; n = inactive; x = no result shown. Shown are actives, neighbours in structure and some others; about 4.5% of the full set was active somewhere.

SMILES	ssDAF-12 act	GAA850 FXN act	hgDAF-12 ag	DAX1 inh-1	DAX1 inh-2	hcDAF12 agonist	hgDAF12 conf	LXRb DAF12 ctr
CCn1nc(C)cc1C(=O)N(C)C1CCCN(Cc2ccccc2F)C1 (stereo not given)	n	n	n	n	n	n	x	x
Cc1cc(NC(=O)CN2CCCCC2)no1	n	n	14	n	n	n	n	n
O=C(O)c1ccccc1C(=O)c1ccc(N2CCCC2)c([N+](=O)[O-])c1	n	n	n	n	n	n	x	x
COc1cccc(C(=O)O/N=C(\N)c2ccncc2)c1	n	n	17	n	n	n	16	n
Cc1cc(C)n2nc(SCC(=O)Nc3ccc(O)cc3)nc2n1	n	n	14.7	n	n	n	n	n
O=C1C[C@@H](c2ccccc2)N=C2N(CC3CC3)C/C(=C/c3ccccc3)N12	n	x	n	x	n	n	x	x
Cc1ccc(N=Nc2ccc(O)cc2)c(Br)c1	n	n	15	n	n	n	16	n
CCOc1cccc(C(=O)NC(=S)Nc2ccccc2)c1	n	n	19	n	n	n	16	n
C[C@H](O)[C@@H]1CN2CCc3c([nH]c4c(-c5ccccc5)cccc34)[C@@H]2C[C@@H]1N(C)C(=O)c1ccco1	n	x	n	x	n	n	x	x
COc1cccc(-c2ccc(CC[C@H]3O[C@H]4CC[C@@H](CO)O[C@H]4C[C@H]3NC(=O)c3cnccn3)cc2)c1	n	x	n	x	n	n	x	x
CC(C(=O)NCCCc1ccccc1)n1cccc1C(=O)c1ccccc1 (stereo not given)	n	n	n	n	n	n	x	x
C/C(=N\NC(=O)c1ccoc1C)c1ccccc1	n	n	14	x	3.9	5.6	11	n
COc1cc2c(cc1NC(=O)c1cc(-c3ccccn3)nc3ccccc13)oc1ccccc12	n	n	n	n	n	n	x	x
Cc1ccc(OC(=O)c2ccc3nc(C)sc3c2)cc1	n	x	15	x	n	n	17	n
c1ccc(-c2noc(-c3cccnc3)n2)nc1	n	n	14	n	n	n	12	n
COc1cc(N)ccc1NC(=O)c1cc2ccccc2o1	n	n	17.4	n	n	n	n	n
C=CCN1[C@@H](C)COc2cccc(F)c2S1(=O)=O	n	x	n	x	n	n	x	x
O=C(Nc1ccc(Cl)cc1)c1ccc2nsnc2c1	n	n	18	n	n	n	15	n
Cc1ccccc1Cn1cc(NC(=O)c2cc(-c3ccco3)on2)cn1	n	n	39	n	n	n	n	n
COc1cc(/C=C(\C#N)c2nc3ccccc3[nH]2)cc(OC)c1O	n	n	n	n	n	n	x	x
COc1ccccc1/C=C/C(=O)Oc1cccc2cccnc12	n	n	n	n	n	n	x	x
CN(C)c1cc[n+](CC(=O)N2c3ccccc3Sc3ccccc32)cc1	n	n	n	n	n	n	x	x
Cc1csc2nc(CSc3nc4ccccc4o3)cn12	n	n	13	n	n	n	n	n
Cc1ccc(-c2nc(-c3cccnc3)no2)cc1	n	n	14	n	n	n	18	n
